This is one part of a sample in which hits are shown more often than they occur. How many sequences the whole screen found active is unknown. Unmarked numbers belong to inactive results.

For the assay, the system named is T1, Caupolican (Caup) homeodomain DNA-binding domain.
T1 sequence: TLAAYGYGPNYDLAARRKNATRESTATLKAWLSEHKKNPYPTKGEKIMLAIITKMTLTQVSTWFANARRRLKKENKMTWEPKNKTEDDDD
The assay can be described thus: PBM E-score (8-mer, recovered from the published 9-mer minima) (E-score (dimensionless, -0.5 to 0.5)); Drosophila protein; higher = stronger relative binding preference, active = 0.31 or more. In a few lines:
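Caup's homeodomain DNA-binding domain (residues 214-303) was produced by in vitro transcription and translation and applied at 100 nM to custom-designed protein binding microarrays. Each value is an enrichment score giving relative binding preference for a short DNA word; higher means stronger. Published 9-mer scores were the minimum of their two constituent 8-mer scores, and the 8-mer values were recovered from those minima. A cutoff of 0.31 marks candidate binding sequences.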
Take ACATGTCA: the “PBM E-score” value is 0.461 (active).
The result for ACCGTCCT reads -0.0635; that for GTTGTGCA, 0.0605; that for ACAGCGAG, -0.0026.
On to AATGTAAA, for which the “PBM E-score” value was 0.323 (active).
The result for ACTCTCGC reads -0.115; that for ATTAGTAG, 0.212.
The value for TGCAAAAA was 0.0586; that for CTGAAACC was -0.0654; that for CGACAACA was 0.342 (active).
Regarding CTTGTCCC, the “PBM E-score” value was 0.186.
Regarding ATCTCCCC, the “PBM E-score” value was -0.153.
On to GAACATCA, for which the “PBM E-score” value is 0.259.
Turning to CATGTAGG, the “PBM E-score” value is 0.356 (active).
The result for ACAGTACA reads 0.331 (active); that for GCAACATA, 0.204; that for CCAGTACC, -0.0496.
The result for GCATAACA reads 0.255.
With ACGCTGTG, the “PBM E-score” value was 0.0319.
In the case of CGTGTTAG, the “PBM E-score” value was 0.285.
GTACACAA: the “PBM E-score” value was 0.338 (active).
The result for AAACACTA reads 0.193.
As to AGTTGGGC, the “PBM E-score” value is -0.15.
The value for AGGTAACC was -0.0119; that for GCAGTCCC was -0.194; that for AATTACTA was 0.179.
On to ACACGGTA, for which the “PBM E-score” value is 0.327 (active).
The value for GCAAGTAA was 0.173; that for AGAAGATC was -0.0662; that for ATATACAG was 0.186.

For the origin of these results see the supplement of paper PMC3724861.
